Here are results for 30 compounds from PubChem BioAssay AID1918 (Vanderbilt High Throughput Screening Facility, 2009).

Molecules are shown by their SMILES. About 2,500 (1.9%) of roughly 130,000 compounds were called active.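 Rule for the calls: active = signal ratio slope over the read window, or its plate-corrected B-score, at least 3 SD from the plate mean, either direction; inactive = the rest.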 The sample as a whole holds a higher share of actives than the screen did.

ATP-sensitive inward rectifier potassium channel 1 (Homo sapiens), sequence (P48048 whole entry, looked up): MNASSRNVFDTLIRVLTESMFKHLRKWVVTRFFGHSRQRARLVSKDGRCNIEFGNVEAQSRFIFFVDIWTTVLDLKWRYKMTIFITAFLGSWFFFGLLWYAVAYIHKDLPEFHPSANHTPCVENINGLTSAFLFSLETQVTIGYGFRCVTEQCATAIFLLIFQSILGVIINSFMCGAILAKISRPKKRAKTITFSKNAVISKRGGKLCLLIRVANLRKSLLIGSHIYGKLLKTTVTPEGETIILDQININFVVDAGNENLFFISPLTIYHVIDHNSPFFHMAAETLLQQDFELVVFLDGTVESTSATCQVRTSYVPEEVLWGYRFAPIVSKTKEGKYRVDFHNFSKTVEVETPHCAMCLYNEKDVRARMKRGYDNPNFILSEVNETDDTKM

The experiment has as its target ATP-sensitive inward rectifier potassium channel 1 (Homo sapiens) (UniProt P48048). Nature of the experiment: ROMK potassium channel modulators, primary screen, cell-based, thallium flux, MLSMR library (AID 1918).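 Note: B-score of the F/F0 ratio slope over 7 to 12 s after thallium.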 As to conditions: Tet-inducible ROMK, thallium flux fluorescence; at 10 µM; actives lie on both sides.
For `Cc1cc(C=C2C(=O)NC(=O)NC2=O)c(C)n1-c1ccncc1`, the B-score is -3.19 (active).

As for `COc1ccc(NC(=O)N2CCC3(CC2)OCCO3)c(OC)c1`, the B-score is -0.624 (inactive).

Turning to `O=c1[nH]c(=O)n(CCc2ccccc2)c(O)c1/C=N/N1CCOCC1`, the B-score is 0.152 (inactive).

Take `CCOCCc1c(O)[nH]c(=S)[nH]c1=O`: the B-score was -0.807 (inactive).

Turning to `CNC(=O)O/N=C(\N)Cc1csc2ccccc12`, the B-score is 0.164 (inactive).

As for `Cc1ccccc1N1C(=O)NC(=O)/C(=C\c2cc(C)n(C)c2C)C1=O`, the B-score is 0.936 (inactive).

Turning to `CC(Cc1cccs1)NCc1ccc(Cl)cc1` (stereo not given), the B-score was 0.0543 (inactive).

As for `CC(C)c1ccc(-n2c(O)c(/C=N/N3CCOCC3)c(=O)[nH]c2=S)cc1`, the B-score is 0.913 (inactive).

With `O=c1[nH]c(=O)n(-c2ccccc2)c(O)c1C=NC12CN3CN(CN(C3)C1)C2`, the B-score was 0.583 (inactive).

As to `O=C1N=c2ccccc2=C/C1=C\c1c(O)[nH]c(=S)[nH]c1=O`, the B-score is 0.454 (inactive).

With `CCN1CCN(c2ccc([N+](=O)[O-])cc2C#N)CC1`, the B-score was -0.443 (inactive).

Regarding `COc1ccccc1N=Nc1c(O)[nH]c(=S)[nH]c1=O`, the B-score is -2.66 (active).

In the case of `CC(C)CN1CCN(Cc2ccccc2C(F)(F)F)CC1CCO` (stereo not given), the B-score is -0.0138 (inactive).

For `O=C(Nc1cccc2ccccc12)N1CCC2(CC1)OCCO2`, the B-score is -0.682 (inactive).

For the compound `N=c1ccccn1Cc1ccccc1`, the B-score is 2.77 (active).

In the case of `CC1=C2C(=O)C3C(CC=C4CC(OC5OC(O)C(O)C(O)C5CO)CCC43C)C2CCC12OC1CC(C)CNC1C2C` (stereo not given), the B-score is -0.573 (inactive).

Turning to `O=C(Cn1c(=O)n(CC2CS2)c2ccccc21)N1CCCCC1` (stereo not given), the B-score was 1.36 (inactive).

Take `Cc1nc2ccccn2c1P(=S)(N1CCCCC1)N1CCCCC1`: the B-score was -3.59 (active).

`OC1/C(=C/c2ccc(C(F)(F)F)cc2)N2CCC1CC2` (stereo not given): the B-score is -1.88 (inactive).

As for `Cc1ccc(-c2cc(C(=O)N3CCC4(CC3)OCCO4)no2)cc1`, the B-score was 1.11 (inactive).

As for `CSc1nc2ccc(C)cc2c(=O)n1-c1cccnc1`, the B-score is -0.218 (inactive).

Consider `CC1=C(C(=O)Nc2ccccc2)S(=O)(=O)CCO1`, for which the B-score was 0.94 (inactive).

Regarding `O=C(COC(=O)Cc1ccccc1)Nc1ccc(F)cc1`, the B-score is -0.767 (inactive).

For the compound `COC(=O)N1C(c2ccccc2)C1c1ccccc1` (stereo not given), the B-score was 0.0342 (inactive).

In the case of `CC(C)Oc1cccc(C(=O)C2CCCN(C3CCOCC3)C2)c1` (stereo not given), the B-score was 0.0502 (inactive).

On to `CCCOC(=O)C1C2c3ccccc3C(c3ccccc32)C1C(=O)O` (stereo not given), for which the B-score is 0.827 (inactive).

As for `CCCCCCCCCCCCn1ccc(=N)cc1`, the B-score was -10.9 (active).

As for `Cc1cc(/C=C2/C(=O)NC(=O)N(Cc3ccco3)C2=O)c(C)n1-c1ccc(C(=O)O)cc1`, the B-score was 0.104 (inactive).

On to `Clc1ccc2nc3c(c(-c4ccccc4)c2c1)CNCC3`, for which the B-score was -3.67 (active).

Take `CN(C)/C=C(\C=[N+](C)C)c1[nH]ncc1[N+](=O)[O-]`: the B-score was 0.157 (inactive).
